About 79,000 compounds went through this panel and 15% of them were active in at least one assay; those are over-represented in the sample as a whole. Calls of active or inactive are those of the source. Cut-off read from the data, not from the text of the source: active = growth inhibition above about 70%; inactive = the rest.

The experiment in a line: NCI Yeast Anticancer Drug Screen. Data for the cln2 rad14 strain (AID 165).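 Note: 0% = growth equal to vehicle treated cultures.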 Particulars: S. cerevisiae cln2 rad14 strain, at 50.0 µM, active compounds read high. Summed up: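 Yeast carrying cln2 and rad14 alterations (cell cycle control and DNA damage repair) were exposed to compounds. Growth inhibition was measured against vehicle-treated controls.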
On to `Cn1c(=O)c(N=Nc2c(=O)n(C)c(=O)n3c2[nH]c2ccccc23)c2[nH]c3ccccc3n2c1=O`, for which the growth inhibition is -27.4% (inactive).

As to `CCCCC(CC)CN(CC(CC)CCCC)C(=O)C(C)OC(=O)C(CC)CCCC` (stereo not given), the growth inhibition was -4.3% (inactive).

Turning to `CC1CN(CCO)C(C)(C)C1` (stereo not given), the growth inhibition was -12.8% (inactive).

Regarding `CC1NCCC(CC(=O)O)C1CC(=O)O` (stereo not given), the growth inhibition is -41.1% (inactive).

Regarding `CCOC(=O)C(Cc1ccccc1)NC(=O)c1[nH]cnc1/N=N/N(C)C` (stereo not given), the growth inhibition was -2.05% (inactive).

With `CCN(CC)CCOC(C)=O`, the growth inhibition is 0.7% (inactive).

For `Cc1ccc(S(=O)(=O)OCC2=C(COS(=O)(=O)c3ccc(C)cc3)C3c4ccccc4C2c2ccccc23)cc1`, the growth inhibition was -27.8% (inactive).

On to `CC1=C(C(=O)NCc2ccccc2)C(c2ccc([N+](=O)[O-])cc2)C(C(=O)NCc2ccccc2)=C(C)N1`, for which the growth inhibition is 4.4% (inactive).

With `O=C(OCCOc1ccc(Cl)cc1Cl)c1ccccc1O`, the growth inhibition was -12.8% (inactive).

As to `Clc1ccccc1C=Nc1ccccc1`, the growth inhibition is 20.6% (inactive).

As for `COc1ccc(/C(C)=N/NC(=O)CC(=O)N(C(=O)c2ccccc2)c2ccc(C)cc2)cc1`, the growth inhibition was 8.15% (inactive).

On to `Cc1nc(N)[nH]c(=O)c1CCCNc1ccc(CCCCCCC2(CCl)OCCO2)cc1`, for which the growth inhibition was 2.9% (inactive).

Consider `COC(=O)CC1C(OC)OC23CCC1C2(C)CCC1C3CCC2CC(OC(C)=O)CCC21C` (stereo not given), for which the growth inhibition is -30.2% (inactive).

Take `O=C(CC(C(=O)c1cccs1)c1cccs1)c1ccsc1` (stereo not given): the growth inhibition was 11.1% (inactive).

On to `N#CCCCNc1ccccc1`, for which the growth inhibition is -4.9% (inactive).

Turning to `CCCC(C)C(=O)OC1CCCCC1C` (stereo not given), the growth inhibition was -45.6% (inactive).

As to `O=C(Nc1ccccc1[N+](=O)[O-])Oc1ccc(-c2ccccc2)cc1`, the growth inhibition was -7.65% (inactive).

Regarding `CCCCCCCCCCCC(=O)CCCCCCCCCCC`, the growth inhibition was -33.9% (inactive).

Take `C=CC(=O)OCC(C)(C)COC(=O)C=C`: the growth inhibition is 16.1% (inactive).

Regarding `Nc1nnnn1C1CCCCC1`, the growth inhibition was -8.65% (inactive).

With `Cc1c(C)c(C(=O)O)c(C)c(C)c1C(=O)O`, the growth inhibition is 9.1% (inactive).

As to `NC(N)=NC(N)=NCc1ccccc1`, the growth inhibition was 12.7% (inactive).

Turning to `Nc1nnc(-c2ccccc2)s1`, the growth inhibition is 13.8% (inactive).

For `CCN(CC)CCOC(=O)Cc1ccccc1`, the growth inhibition is 7.65% (inactive).

Turning to `C[n+]1ccc(/C=C/c2ccc(O)c3ncccc23)c2cccc(O)c21`, the growth inhibition is 7.75% (inactive).

Regarding `Cn1c([N+](=O)[O-])cnc1COc1ccc(NC(=O)CN2CCOCC2)cc1`, the growth inhibition was 33.2% (inactive).

On to `CCC(=O)CC(=O)C(=O)OC`, for which the growth inhibition is -15.7% (inactive).

With `Nc1ccccc1SC1CC(=O)N(c2ccc(Br)cc2)C1=O` (stereo not given), the growth inhibition is 10.8% (inactive).

In the case of `CCN(CC)c1nc2ccccc2o1`, the growth inhibition is -36.8% (inactive).

On to `CC(C(=O)O)N(CCC#N)CCC#N` (stereo not given), for which the growth inhibition is 0.1% (inactive).

`COC(=O)CCNC(=O)c1ccccc1`: the growth inhibition was -5.75% (inactive).

Take `COc1cc(C=O)c(-c2cc(OC)c(OC)cc2C=O)cc1OC`: the growth inhibition was 0.2% (inactive).

On to `CN(C)c1c(F)c(F)c(N=Nc2ccccc2)c(F)c1F`, for which the growth inhibition was -3.15% (inactive).

For `Nc1nc2c(c(-c3nc(N)nc4c3CCC4)n1)CCC2`, the growth inhibition is 7% (inactive).

With `CC1=C(C(=O)CC(=O)C(=O)Nc2cccc(Cl)c2C)Sc2ccccc2N1`, the growth inhibition was 19.1% (inactive).

Take `CC(=O)Nc1ccc(F)cc1`: the growth inhibition is 4% (inactive).

`O=C(O)C1CCC1C(=O)O` (stereo not given): the growth inhibition is -23.9% (inactive).

As for `CC(C)CC(O)C(CC(=O)Nc1ccccc1)S(=O)(=O)c1ccccc1` (stereo not given), the growth inhibition was -28.6% (inactive).

On to `Oc1cc(N2CCCC2)ccc1/C=N/N1C(=S)N(c2ccccc2)C(=Nc2ccccc2)C1=Nc1ccccc1`, for which the growth inhibition was 6.7% (inactive).

For `CN1CCCN(C)CCCN(C)CCCN(C)CCC1`, the growth inhibition was -4.65% (inactive).

The values above are taken from PubChem BioAssay (NCI).
